In the supplement of paper PMC10338343:
± gives the standard deviation.

System: EfPiwi piRISC loaded with L1MC piRNA (26 nt)
Test: pre-steady-state target cleavage rate (min^-1); auxiliary factor: 500 nM Ephydatia muelleri Gtsf1; guide: L1MC piRNA 5'p-UAACUAAAUACUAUGCAAGCUGUAGG; MIWI and MILI are mouse PIWI proteins and EfPiwi is from a freshwater sponge; tags in brackets are library labels; higher = faster piRNA-guided slicing of the target
How it was run: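 Active affinity-purified piRISC (1 nM) loaded with one synthetic guide was mixed with a transcribed, DNA-blocked target RNA library (0.1 nM), with or without 500 nM GTSF1 partner protein, in HEPES–potassium acetate buffer at 33 °C for 0–8 or 0–960 min. Uncleaved targets were sequenced, normalised to depth and to weakly complementary targets, and pooled across three trials, with k3 capped at 0.0001 min^-1. The pre-steady-state cleavage rate was determined with a burst-and-steady-state fit.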

Row | Sequence | pre-steady-state target cleavage rate
1 | UCCUGGAUCAGCUUCCAUAGUAUUUAGAAA | 0.00474 ± 0.0027
2 | UCCUGCUACAGCUUGCAUAGUAUUUCAGUUA | 0.00522 ± 0.0019
3 | UCCUGGAUGUCGAACCAUGGUAUUUAGUUA | < 0.0001
4 | UCCUCCUACAGCUAUGCAUAGUAUUUAGUUA | 0.0164 ± 0.0055
5 | UCCUGGAUGUGCUUGCAUAGUAUUUAGCUA | 0.00363 ± 0.0021
6 | UCCUGGAUGUCGAACGUAUCUAUUUAGUAA | < 0.0001
7 | UCCUGCUACUGCUUGCAAAGUAUUUAGUUA | 0.00588 ± 0.0023
8 | UCCUCCUACAGCUUGCAUAGUAUUUAUUUA | 0.143 ± 0.053
9 | UCCUGGUACCGCUUGCAUAGUAUUUAGUUA | 0.00412 ± 0.0035
10 | UCCUGGAUGUCGAACGAUACGUAUUUAGUUA | < 0.0001
11 | UCCUGCUACAGCUUGCAUAGUAUAUAGUAA | 0.00354 ± 0.0018
12 | UCCUGGAACAGCUAGCAUAGUAUUUAGUAA | 0.00289 ± 0.0015
13 | UCCUGGUUGAGCUUGCAUAGUAUUUAGUUA | 0.0176 ± 0.0053
14 | UCCUGGUACAGCUUGCAUAGUGUUUAGUUA | 0.00794 ± 0.0028
15 | UCCUGGAUCAGCUUGCACAGUAUUUAGUUA | 0.0672 ± 0.016
16 | UCCUGGAUGUCGAACGUAUGUUAUUUAGUUA | < 0.0001
17 | UCCUGGAUGUCCUUGCAUAGUAUGUAGUUA | 0.00374 ± 0.0037
18 | UCCUGGAUGUCGAACCAUCGUAUUUAGUUA | < 0.0001
19 | UCCUCCAUGAGCUUGCAUAGUAUUUACAAA | 0.00312 ± 0.0024
20 | UCCUCCUACAGCUAGCAUAGUAUUUAGUAA | 0.005 ± 0.0022

Row | Sequence | pre-steady-state target cleavage rate
21 | UCCUGGAUGUCGAACGUUAGUAAAAAGUUA | < 0.0001
22 | UCCUGGUACAGCUUGCAUAGUACUUUAGUUA | 0.00549 ± 0.0027
23 | UCCUGGAUGUCGAAGGAUAGUUUUUAGUUA | < 0.0001
24 | UCCUGGAAGUCCUUGCAUAGUAUUUAGUUA | 0.0092 ± 0.0031
25 | UCCUGCUAGAGCUUGCAUUGUAUUUAGUUA | 0.00751 ± 0.0022
26 | UCCUGGAUGUCGUUGCAUAGAUAAAUCAAA [g11:g18:cont:t1A] | < 0.0001
27 | UCCUCGUACAGCUUGGAUAGUAUUUAGUUA | 0.0441 ± 0.0092
28 | UCCUGGUACAGCUUCGAUAGUAUUUACAAA | 0.00595 ± 0.0049
29 | UCCUGGAUGUGGAUGCAUAGUAUUUAGUUA | 0.00943 ± 0.0037
30 | UCCUGGAUGUGAUUGCAUAGUAUUUAGUUA | 0.00623 ± 0.0031
31 | UCCUGGUACAGCUUGCAUAGAAUUUAGAAA | 0.00253 ± 0.0021
32 | UCCUGGAUGUCGAACGUAUCUAUUUUCUUA | < 0.0001
33 | UCCUGGAUGUCGAACCAUAGUAUUUACAAA [g5:g15:cont:t1A] | < 0.0001
34 | UCCUGGAUGUCGAACGAUAGUAUUUAGUUA | < 0.0001
35 | UCCUGGAACAGCUUGCAUAGUAUUUAGUCA | 0.0042 ± 0.0024
36 | UCCUGGUUCAGCUUGCUUAGUAUUUAGUUA | 0.0145 ± 0.0054
37 | UCCUGGAUGAACUUGCAUAGUAUUUAGUUA | 0.0179 ± 0.0064
38 | UCCUGCUACAGCUUGCAUAGUAUUUAGCUUA | 0.00522 ± 0.0019
39 | UCCUGGAACAGCUUCCAUAGUAUUUAGAUA | 0.00228 ± 0.0017
40 | UCCUGCUACAGCUUGCAUAGUAUAUUGUUA | 0.00351 ± 0.0021
